Assay results: PubChem BioAssay AID449746 (Sanford-Burnham Center for Chemical Genomics, 2010)
Screen size: about 2,000 compounds; about 680 (34%) were called active. No stated cut-off is given here; in the data, active means inhibition mostly above about 28% (no sharp cut-off); inactive means mostly below about 22%. Only a sample is shown.

Assay: PMA/ionomycin-induced NF-kB reporter inhibitors, 697 retest, confirmation, B-cell NF-kB inhibitor project, cell-based, luminescence, single concentration (AID 449746)
Conditions: 697 B-cell NF-kB luciferase, 16 h, at 4 µM, stronger effect = higher value

inhibition, inactive:
O=C(/C=C/c1ccc(OCc2c(F)cccc2Cl)cc1)N1CCOCC1 -278%
COc1ccc2nc(SCc3ccccc3)nc(C)c2c1 -295%
CC[C@]1(O)CC2CN(CCc3c([nH]c4ccccc34)[C@@](C(=O)OC)(c3cc4c(cc3OC)N(C=O)[C@H]3[C@@](O)(C(=O)OC)[C@H](OC(C)=O)[C@]5(CC)C=CCN6CC[C@]43[C@@H]65)C2)C1 (some centres not stated) -337%
COc1ccc(/C=N\NC(=O)c2sc(N)nc2C)cc1OC 7.5%
CC(C)CCNC(=O)c1ccc2c(Cl)c3c(nc2c1)CCC3 -231%
COc1cc(/C=N/NC(=O)c2ccc(N3CCCC3=O)cc2)ccc1O -89.1%
CCCCCc1ccc(-c2ccc(C(=O)O)cc2)nc1 -165%
Clc1ccc2nc(CSc3ccccc3)cn2c1 -248%
C=CCn1c(C)cc(C2=NNC(=NCC)SC2)c1C 2.7%
CC[n+]1cc(C)ccc1/C=C/c1ccc(N(C)C)cc1 17.4%
COc1ccc(C2=Nc3cc(C)ccc3OC2)cc1 -255%
Cc1cccc(Nc2nc(-c3ccccc3)cs2)n1 -201%
Cc1cccc(-n2c(C)cc(/C=N\NC(=O)c3cccs3)c2C)c1 -11.6%
Cc1cc(N)n2nc(-c3ccc(C(C)(C)C)cc3)cc2n1 -470%
CCCNC(=O)c1ccc(N2CCC3(CC2)CC(c2cccc(Br)c2)=NO3)c(NC(=O)c2ccco2)c1 16.6%
CCOc1ccc(N/C=C/C(=O)c2ccccc2)cc1 -272%
COc1cc(N=Cc2c(O)[nH]c3ccccc23)cc(OC)c1OC 20.8%
COc1cccc(NC(=O)[C@H](Cc2c[nH]c3ccccc23)NC(=O)[C@@H]2Cc3ccccc3CN2)c1 0.1%
O=c1c2c(nc3cc(-c4cccc(Cl)c4)[nH]n13)CCCC2 -285%

inhibition, active:
CC(C)C[C@@H](N)c1nnc(SCC(=O)c2ccc(Cl)cc2)o1 56.2%
OCCN1CCN(C(=S)c2ccc(-c3ccccc3)cc2)CC1 47%
Cn1nccc1C(=O)NC1CCCc2c1cnn2-c1ccccc1F (configuration not stated) 97.9%
CCNC(=O)CCc1nc(-c2ccc(C(C)(C)C)cc2)no1 79.3%
O=C(O)CCn1c(O)c(C=C2N=c3ccccc3=N2)sc1=S 58.5%
OCCCNc1nccc(-c2cc(Nc3cccc(Cl)c3)ncn2)n1 85.9%
